M4 antag – antagonists of human muscarinic M4 receptor (CHRM4) | P08173 | CHO-hM4 cells, ACh EC80, Fluo-8 calcium fluorescence | inhibition, % at 3 µM | actives 0.73% (n = 360,000);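 active means inhibition above its plate's cutoff, the mean inhibition of sample wells plus 3 SD, cut at about 27% in these data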;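 further: 0% = acetylcholine EC80 with DMSO and 100% = DMSO without agonist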
Target sequence (P08173 whole entry, looked up): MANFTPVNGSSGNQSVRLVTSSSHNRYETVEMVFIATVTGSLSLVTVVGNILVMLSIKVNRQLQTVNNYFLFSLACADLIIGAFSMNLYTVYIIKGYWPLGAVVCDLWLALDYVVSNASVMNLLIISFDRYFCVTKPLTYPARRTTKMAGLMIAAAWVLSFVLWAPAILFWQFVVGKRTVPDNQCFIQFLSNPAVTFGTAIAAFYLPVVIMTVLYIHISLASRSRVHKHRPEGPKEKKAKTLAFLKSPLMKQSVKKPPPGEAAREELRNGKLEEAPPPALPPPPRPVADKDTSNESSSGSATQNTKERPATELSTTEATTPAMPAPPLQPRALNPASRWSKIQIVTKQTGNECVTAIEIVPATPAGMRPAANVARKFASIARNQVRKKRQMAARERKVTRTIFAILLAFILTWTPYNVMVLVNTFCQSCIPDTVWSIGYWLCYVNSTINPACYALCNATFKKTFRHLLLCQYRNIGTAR
CHO-K1 Ca PAM – M1 PAM counterscreen hit in parental CHO-K1 cells. activation, % at 3 µM. ATP EC20, Fluo-8 calcium fluorescence; 0% at ATP EC20, 100% at ATP max. actives 0.02% (n = 360,000);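 active means activation above the run cutoff, the mean activation of all test compounds plus 3 SD, cut at about 40% in these data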;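 further: peak over basal fluorescence ratio in a 140 s read after ATP addition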
CHO-K1 Ca ag – nonselective activator or artifact in parental CHO-K1 cells | Fluo-8 calcium fluorescence; scaled to maximal ATP response, vehicle zero | activation, % at 3 µM | actives 0.48% (n = 360,000) | AID 602248; in the data active means activation above about 15%;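 further: untransfected CHO-K1 host cells lacking M1 receptor as counterscreen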
M4 ag – agonists of human muscarinic M4 receptor (CHRM4) | P08173 | CHO-K1 hM4/Gqi5, Fluo-8 calcium fluorescence; vehicle 0%, full acetylcholine response 100% | activation, % at 3 µM | actives 0.14% (n = 360,000) | AID 624127;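 active means activation above the run mean over all test wells plus 3 SD, cut at about 32% in these data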;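 further: peak over basal fluorescence ratio per well then scaled between controls; 0% = DMSO wells and 100% = acetylcholine at EC100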
M4 PAM – positive allosteric modulators of human muscarinic M4 receptor | P08173 | CHO-K1 hM4/Gqi5, Fluo-8 calcium fluorescence, ACh EC20; 0% = ACh EC20, 100% = maximal ACh | activation, % at 3 µM | actives 0.4% (n = 360,000);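 active means activation above its plate's cutoff, the mean activation of sample wells plus 3 SD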
CHO-K1 Ca antag – counter-screen for M1 antagonists: effect in parental CHO-K1 cells; inhibition, % at 3 µM; actives 0.6% (n = 360,000); ATP-induced calcium, Fluo-8 fluorescence;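 active means inhibition above a per-plate cutoff, the plate's mean sample inhibition plus 3 SD, cut at about 24% in these data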;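 further: 0% = DMSO plus EC80 ATP and 100% = DMSO alone without ATP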
* hit, by the source's call. This is a sample that favours compounds with a hit; in the whole collection about 2% have one here.

SMILES	M4 antag	CHO-K1 Ca PAM	CHO-K1 Ca ag	M4 ag	M4 PAM	CHO-K1 Ca antag
CC1CCCCC1NC1=NCCS1 (centres undefined)	2	-3	0	0	-1	12
COC(=O)CN1CCN(C(c2ccccc2)c2ccccc2)CC1	9	5	0	0	-7	1
CCCCNC(=O)N1CCN(c2ccnc3cc(Cl)ccc23)CC1	8	7	16*	20	-9	4
CCOC(=O)c1c(NC(=O)c2ccc(S(=O)(=O)N3CCOCC3)cc2)sc2c1CCN(C)C2	-18	11	0	2	19*	-26
O=C(c1cc(COc2ccc(F)cc2Cl)on1)N(CCO)Cc1cccs1	1	-2	2	8	-7	1
O=c1c(-c2ccccc2)c(O)c2cccc3c2n1CCC3	-15	19	-1	0	17*	-11
O=C(NC(=S)N1CCCC1)c1ccc(Cl)cc1	-11	18	0	1	6	1
CCCSc1nnc(NC(=O)Nc2ccc(F)cc2)s1	8	-3	3	11	-5	24*
CC1(C(=O)NCC2CCCO2)Oc2cccnc2NC1=O (centres undefined)	4	5	0	0	4	-6
C[C@H](O)[C@@H]1CN2CCc3c([nH]c4ccc(-c5ccc6c(c5)OCO6)cc34)[C@@H]2C[C@@H]1N(C)C(=O)NC1CCCCC1	-4	-1	1	3	0	-16
CCCCCC[n+]1ccccc1/C=C/c1ccc(N(C)C)cc1	49*	-7	36*	33*	-17	51*
Cc1ccc(-c2c[n+](CC(=O)N3c4ccccc4Sc4ccccc43)c3n2CCC3)cc1	99*	-10	-1	0	-17	23
Cc1cc(C)c2c(CN3CCN(Cc4ccccc4)CC3)cc(=O)oc2c1	4	-4	17*	1	-9	-2
CCN1C/C(=C/c2ccc(N3CCOCC3)cc2)C(=O)/C(=C/c2ccc(N3CCOCC3)cc2)C1	14	6	34*	15	-13	27*
Cc1oc2c(CN3CCCC3)c(O)ccc2c(=O)c1-c1ccc(Br)cc1	70*	19	2	0	-34	-15
CCC(=O)c1ccc(OCC(=O)OCC(=O)N2c3ccccc3CC2C)cc1 (centres undefined)	-3	-13	9	17	1	5
CC(C)(C)NS(=O)(=O)c1ccc(NC(=O)Cc2ccccc2[N+](=O)[O-])cc1	-5	-8	2	9	20*	-1
COCc1ccc(C(=O)N(C)CC2CCCN(CCc3ccccc3F)C2)o1 (centres undefined)	18	8	0	1	-23	-14
Cc1cccc(NC(c2ccc(O)cc2)c2ccc3ccc(C)nc3c2O)n1 (centres undefined)	3	-8	0	2	-3	25*
CCOC(=O)C1=CCN(S(=O)(=O)c2ccc(Br)cc2)C1c1cccc(C)c1 (centres undefined)	-3	3	0	-1	-11	18
O=C(NCCCNC(=O)c1ccco1)c1ccc(F)cc1	5	7	1	0	0	-17
CN1/C(=C\C(=O)COC(=O)Cn2nnc(-c3ccccc3)n2)C(C)(C)c2ccccc21	18	-7	1	7	-12	24*
Clc1ccc(CN2CCC(c3ccccc3)CC2)cc1	8	14	-1	0	-3	3
CCOC(=O)[C@]12CCCC=C1N(Cc1ccco1)C(=O)[C@H](CC(=O)NCCCN1CCCC1=O)C2	1	11	1	0	3	-7
COc1cc2cc(CCOC(=O)c3ccc(C#N)cc3)oc(=O)c2cc1OC	10	-10	0	3	2	0
SMILES	M4 antag	CHO-K1 Ca PAM	CHO-K1 Ca ag	M4 ag	M4 PAM	CHO-K1 Ca antag
Cc1cccc(C(=O)N[C@H](C(=O)Nc2ccc(C)c(S(=O)(=O)N(C)C)c2)C(C)C)c1	1	23	0	1	1	-11
CCN(C(=O)COC(=O)c1ccccc1Oc1ccccc1)c1c(N)n(Cc2ccccc2)c(=O)[nH]c1=O	-6	7	0	2	25*	-6
COc1ccc(-c2nc(CS(=O)CC(=O)NC3CCC(C)CC3)c(C)o2)cc1OC (centres undefined)	4	15	0	0	5	-18
O=C(O)c1ccccc1NC(=O)C1CCN(S(=O)(=O)c2ccc3c(c2)OCCO3)CC1	-1	8	0	-2	9	2
Cc1ccc(NC(=O)CCc2c(C)[nH]c(=O)c(C#N)c2C)cc1	7	8	1	0	-4	-14
CCc1c(C)nc(SCC(=O)c2cccs2)c(C#N)c1C	39*	5	1	6	80*	-6
CC(C)OCCCNc1ncnc2c1[nH]c1ccccc12	13	-11	16*	24	-12	-14
CC(C)C(=O)N[C@H]1CCC2C3CC=C4C[C@@H](O)CC[C@]4(C)C3CC[C@@]21C (some centres undefined)	1	6	0	0	4	-5
CCNCc1cc([N+](=O)[O-])ccc1OCC	7	-17	0	0	-7	-3
CC(Oc1ccccc1)C(=O)N=C1SC2CS(=O)(=O)CC2N1c1ccccc1 (centres undefined)	-6	-19	1	3	5	-8
COc1ccccc1NC(=O)C(Sc1ccccc1)c1ccccc1 (centres undefined)	-24	14	0	-3	9	-12
C/C(=N\N1C(=O)CSC1=S)c1ccc(Br)cc1	3	7	19*	1	-1	4
O=S(=O)(Cc1ccccc1)N1CCN(C/C=C/c2ccccc2)CC1	9	0	1	1	-6	-15
O=C(OCC(=O)N1CCCc2ccccc21)c1cc(S(=O)(=O)N2CCOCC2)ccc1O	-6	13	1	2	1	-21
Cc1ccc(C2=C(O)c3ccccc3C(=O)C2=O)cc1	0	-5	-1	0	-2	-5
O=C(Cc1ccc(Cl)cc1Cl)Nc1ccc(OC(F)F)c(Cl)c1	3	6	3	4	-12	4
